The nature of assay [1]: antimalarial activity against Dd2 strain (AID 2302;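 active means growth inhibition above 50% at the single 2 µM test dose, taken to imply half-maximal potency below 2 µM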;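 further: 0% = DMSO untreated growth and 100% = chloroquine plus artemisinin killed control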). The note with it: P. falciparum Dd2 in RBCs, LDH growth readout, 72 h; at 2 µM; hits give high values.
The nature of assay [2]: HepG2 cytotoxicity, primary screen, cytotoxicity control for P. falciparum antimalarial project, cell-based, ATP luminescence (AID 2303;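 active means inhibition above 50%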;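 further: 0% = DMSO wells and 100% = digitonin-killed cells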). The following applies: HepG2 viability, 24-48 h, at 10 µM, hits give high values.
For assay [3], the target named is L-lactate dehydrogenase (Plasmodium falciparum (isolate CDC / Honduras)) (UniProt Q27743). Kind of assay: PfLDH activity inhibition – cell lysate, 3D7 strain, counter-screen for P. falciparum growth inhibition project (AID 2304).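 Further: 0% = vehicle and 100% = reference inhibitor.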 The following applies: P. falciparum 3D7 crude extract, LDH APAD/NBT absorbance; at 2 µM; hits give high values.
A short description of assay [4]: inhibition of 3D7 malaria parasite growth – strain 3D7 (AID 2306).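 Further: 0% = DMSO wells and 100% = chloroquine plus artemisinin control wells.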 The following applies: P. falciparum 3D7 erythrocytic growth, LDH absorbance, 72 h; at 2 µM; hits give high values.
In assay [5] the target is Calcium-dependent protein kinase 1 (Plasmodium falciparum (isolate 3D7)) (UniProt P62344). The assay is described as follows: PfCDPK1 kinase inhibitors, biochemical, TCAMS library (AID 1159585; cut-off not given, nearly all actives have IC50 up to about 0.98 µM;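 further: inhibitors leave more ATP so luminescence rises with inhibition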). The note with it: recombinant PfCDPK1, Kinase-Glo ATP depletion luminescence.
In assay [6] the target is Plasmodium falciparum protein kinase 6 (PK6, PF3D7_1337100) (UniProt Q8IDW1). Kind of assay: PfPK6 kinase inhibitors, biochemical, TCAMS library (AID 1159586). The following applies: recombinant PfPK6, Kinase-Glo ATP depletion luminescence.
The target of assay [7] is Protein kinase 7 (PK7), Plasmodium falciparum 3D7 (PF3D7_0213400) (UniProt Q7YTF7). Kind of assay: inhibition of Plasmodium PK7 catalytic activity – biochemical, TCAMS antimalarial set, Kinase-Glo luminescence (AID 1159587). The note with it: recombinant PfPK7, Kinase-Glo ATP depletion luminescence.
Assay [8] concerns the target Calcium-dependent protein kinase 4 (Plasmodium falciparum (isolate 3D7)) (UniProt Q8IBS5). Kind of assay: PfCDPK4 kinase inhibitors, biochemical, TCAMS library (AID 1159588; cut-off not given, nearly all actives have IC50 up to about 0.91 µM). The note with it: recombinant PfCDPK4, Kinase-Glo ATP depletion luminescence. Background: In Kinase-Glo more light means more ATP remaining.

A number with no mark means an inactive call. For some of these results: Potency and affinity values are given separately. Active and inactive are the calls of the source. Unless noted, how the calls were made is not given here.

From PubChem BioAssay come the findings set out here.

Sequence of Calcium-dependent protein kinase 1 (Plasmodium falciparum (isolate 3D7)) (P62344 whole entry, looked up): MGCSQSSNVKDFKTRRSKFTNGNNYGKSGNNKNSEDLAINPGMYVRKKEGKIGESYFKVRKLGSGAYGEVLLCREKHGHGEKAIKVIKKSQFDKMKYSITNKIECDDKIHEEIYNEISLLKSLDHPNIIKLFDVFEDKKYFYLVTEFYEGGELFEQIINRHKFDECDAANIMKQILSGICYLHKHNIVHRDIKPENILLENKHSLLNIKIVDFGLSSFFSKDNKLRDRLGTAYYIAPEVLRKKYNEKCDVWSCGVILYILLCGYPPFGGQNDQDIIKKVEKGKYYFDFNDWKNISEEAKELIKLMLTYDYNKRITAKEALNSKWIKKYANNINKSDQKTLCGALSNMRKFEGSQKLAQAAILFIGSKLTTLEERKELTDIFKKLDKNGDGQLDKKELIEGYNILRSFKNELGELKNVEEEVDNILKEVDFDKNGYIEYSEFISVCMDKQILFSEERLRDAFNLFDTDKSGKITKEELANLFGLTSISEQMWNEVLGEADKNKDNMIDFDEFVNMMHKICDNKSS
Sequence of Plasmodium falciparum protein kinase 6 (PK6, PF3D7_1337100) (Q8IDW1 1-305): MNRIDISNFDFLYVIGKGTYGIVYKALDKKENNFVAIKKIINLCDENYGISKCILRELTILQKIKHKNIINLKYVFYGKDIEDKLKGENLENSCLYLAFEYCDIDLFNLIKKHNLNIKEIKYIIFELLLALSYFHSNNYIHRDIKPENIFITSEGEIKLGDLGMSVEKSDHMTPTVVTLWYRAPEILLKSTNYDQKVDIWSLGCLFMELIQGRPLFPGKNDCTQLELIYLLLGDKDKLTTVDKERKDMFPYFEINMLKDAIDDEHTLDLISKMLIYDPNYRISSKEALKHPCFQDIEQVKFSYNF
Sequence of Calcium-dependent protein kinase 4 (Plasmodium falciparum (isolate 3D7)) (Q8IBS5 whole entry, looked up): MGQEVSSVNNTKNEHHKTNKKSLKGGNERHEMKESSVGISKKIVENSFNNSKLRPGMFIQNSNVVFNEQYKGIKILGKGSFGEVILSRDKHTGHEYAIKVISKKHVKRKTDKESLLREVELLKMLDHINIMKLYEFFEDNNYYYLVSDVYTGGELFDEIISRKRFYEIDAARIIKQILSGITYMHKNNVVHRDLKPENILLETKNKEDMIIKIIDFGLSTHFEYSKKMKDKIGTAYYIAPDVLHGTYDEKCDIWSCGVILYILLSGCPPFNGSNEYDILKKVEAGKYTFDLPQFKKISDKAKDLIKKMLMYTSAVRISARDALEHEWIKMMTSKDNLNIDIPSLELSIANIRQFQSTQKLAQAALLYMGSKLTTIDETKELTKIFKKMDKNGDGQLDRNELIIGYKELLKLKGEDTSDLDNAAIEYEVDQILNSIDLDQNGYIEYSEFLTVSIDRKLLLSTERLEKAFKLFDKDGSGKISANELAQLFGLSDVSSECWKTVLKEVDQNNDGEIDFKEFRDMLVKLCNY
Sequence of Protein kinase 7 (PK7), Plasmodium falciparum 3D7 (PF3D7_0213400) (Q7YTF7 1-343): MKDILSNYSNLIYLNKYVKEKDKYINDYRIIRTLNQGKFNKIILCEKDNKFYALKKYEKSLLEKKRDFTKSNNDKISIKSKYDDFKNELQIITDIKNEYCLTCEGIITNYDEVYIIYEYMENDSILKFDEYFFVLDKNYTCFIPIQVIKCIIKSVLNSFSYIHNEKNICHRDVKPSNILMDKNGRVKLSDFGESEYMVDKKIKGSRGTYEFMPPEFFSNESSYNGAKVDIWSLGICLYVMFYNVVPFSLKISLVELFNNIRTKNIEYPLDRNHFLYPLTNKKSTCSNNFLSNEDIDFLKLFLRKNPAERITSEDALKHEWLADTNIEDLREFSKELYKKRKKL
Sequence of L-lactate dehydrogenase (Plasmodium falciparum (isolate CDC / Honduras)) (Q27743 whole entry, looked up): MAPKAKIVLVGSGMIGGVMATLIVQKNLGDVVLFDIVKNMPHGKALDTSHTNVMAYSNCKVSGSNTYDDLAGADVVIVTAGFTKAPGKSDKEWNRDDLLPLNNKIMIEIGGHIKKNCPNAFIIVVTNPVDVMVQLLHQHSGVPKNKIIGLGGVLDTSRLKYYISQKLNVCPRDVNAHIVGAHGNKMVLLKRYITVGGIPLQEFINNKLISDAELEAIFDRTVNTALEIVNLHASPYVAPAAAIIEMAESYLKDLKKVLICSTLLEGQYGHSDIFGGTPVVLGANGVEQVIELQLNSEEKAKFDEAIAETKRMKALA

Consider `N#Cc1cccc(NC(=O)NC2CCN(CCCCCNC(=O)/C=C/c3ccc(Cl)c(Cl)c3)CC2)c1`, for which the figures for the growth inhibition in assay [1] and in assay [4] were 7% and 100% (active), respectively. The figures for the inhibition in assay [2] and in assay [3] were 31% and 0%, respectively. Moreover, the outcome in assay [5], in assay [6], in assay [7] and in assay [8] was inactive.
In the case of `CCCc1ccccc1OCC(O)CN(C1CCCC1)C1CCCC1` (stereo not given), the growth inhibition in assay [1] and in assay [4] was 97% (active) in each case. In addition, the inhibition (in general, the change of the read-out against control, counted positive when it falls) in assay [2] is 49%; in assay [3], -7%. Further, the outcome in assay [5], in assay [6], in assay [7] and in assay [8] was inactive.
On to `Cc1nc2ccc(NC(=O)Nc3ccnc4ccc(C(F)(F)F)cc34)cc2o1`, for which the growth inhibition in assay [1] was 24%; in assay [4] it was 89% (active). Besides, the inhibition in assay [2] is 20%; in assay [3], -7%. The result in assay [5], in assay [6], in assay [7] and in assay [8] was inactive.
As to `NCCCN(Cc1ccc(Cl)c(Cl)c1)C(=O)Nc1ccc(Cl)c(Cl)c1`, the values for the growth inhibition in assay [1] and in assay [4] were 41% and 93% (active), respectively. The results for the inhibition in assay [2] and in assay [3] were 100% (active) and -2%, respectively. For the same compound, the result in assay [5], in assay [6], in assay [7] and in assay [8] was inactive.
As to `CC(C)C[C@H](Nc1ccnc(NCC2CCCCC2)n1)C(=O)NCCOc1ccccc1`, the growth inhibition is 73% (active) in assay [1] and 89% (active) in assay [4]. Also, the results for the inhibition in assay [2] and in assay [3] were 37% and 3%, respectively. Besides, the outcome in assay [5], in assay [6], in assay [7] and in assay [8] was inactive.
With `O=S(=O)(Nc1cc2c(cc1OCCCN1CCCCC1)CCNCC2)c1ccc(-c2ccc(Cl)cc2)cc1`, the growth inhibition in assay [1] was 19%; in assay [4], 100% (active). Besides, the inhibition in assay [2] is 77% (active); in assay [3], 2%. Besides, the result in assay [5], in assay [6], in assay [7] and in assay [8] was inactive.
As for `CC(C)CNCc1cccc(-c2cccc(CNC3CCN(Cc4ccccc4)CC3)c2)c1`, the figures for the growth inhibition in assay [1] and in assay [4] were 99% (active) and 102% (active), respectively. Moreover, the inhibition in assay [2] was 32%; in assay [3], -2%. In addition, the result in assay [5], in assay [6], in assay [7] and in assay [8] was inactive.
In the case of `CC1(C)N=C(N)N=C(N)N1OCCCOc1cc(Cl)c(Cl)cc1Cl`, the growth inhibition in assay [1] and in assay [4] was 95% (active) in each case. In addition, the inhibition is 60% (active) in assay [2] and -1% in assay [3]. Further, the result in assay [5], in assay [6], in assay [7] and in assay [8] was inactive.
Consider `Cc1ccccc1C1CCN(C2CCC(NC(=O)/C=C/c3cccc(Cl)c3Cl)CC2)CC1` (stereo not given), for which the growth inhibition in assay [1] was 23%; in assay [4], 94% (active). The results for the inhibition in assay [2] and in assay [3] were 74% (active) and 2%, respectively. Further, the outcome in assay [5], in assay [6], in assay [7] and in assay [8] was inactive.
As to `FC(F)(F)c1ccc2nccc(NN=Cc3cccnc3)c2c1`, the growth inhibition in assay [1] is 40%; in assay [4], 101% (active). Besides, the inhibition was -9% in assay [2] and -8% in assay [3]. Also, the result in assay [5], in assay [6], in assay [7] and in assay [8] was inactive.
For `Cc1cc(N2Cc3ccccc3C2)nc(Nc2cccc(C#N)c2)n1`, the growth inhibition in assay [1] is 97% (active); in assay [4], 100% (active). In addition, the figures for the inhibition in assay [2] and in assay [3] were 6% and -2%, respectively. Moreover, the outcome in assay [5], in assay [6], in assay [7] and in assay [8] was inactive.
Turning to `C[C@@H]1CN(CCCn2c3ccccc3c3ccc(C(=O)CCCN(C)C)cc32)C[C@H](C)N1`, the growth inhibition in assay [1] is 6%; in assay [4] it was 100% (active). The inhibition in assay [2] is 26%; in assay [3], 3%. Besides, the result in assay [5], in assay [6], in assay [7] and in assay [8] was inactive.
Turning to `COC(=O)c1cc(C(=O)CN(Cc2ccccc2)C(C)C)ccc1O`, the growth inhibition is -1% in assay [1] and 97% (active) in assay [4]. For the same compound, the inhibition is 7% in assay [2] and -2% in assay [3]. Besides, the result in assay [5], in assay [6], in assay [7] and in assay [8] was inactive.
For the compound `O=[N+]([O-])c1cccc(-c2nc(-c3ccc(Br)cc3)[nH]c2-c2ccc(Br)cc2)c1`, the growth inhibition in assay [1] is 44%; in assay [4], 99% (active). Moreover, the inhibition in assay [2] was 6%; in assay [3] it was 2%. Also, the result in assay [5], in assay [6], in assay [7] and in assay [8] was inactive.
Take `COc1ccc2cc(-c3nc(-c4c(Cl)cccc4Cl)[nH]c3-c3ccnc(NCCCN4CCN(C)CC4)c3)ccc2c1`: the growth inhibition in assay [1] was 80% (active); in assay [4], 98% (active). The figures for the inhibition in assay [2] and in assay [3] were 10% and -5%, respectively. The result in assay [5], in assay [6], in assay [7] and in assay [8] was inactive.
In the case of `O=C(NCc1ccco1)c1ccc(CN2CCN(C(c3ccccc3)c3ccccc3)CC2)cc1`, the growth inhibition in assay [1] was 92% (active); in assay [4], 96% (active). The inhibition in assay [2] was 6%; in assay [3] it was -1%. Moreover, the outcome in assay [5], in assay [6], in assay [7] and in assay [8] was inactive.
For `CCC(C)CN1CCN(c2cc(NC(=O)c3cccs3)ccn2)C(C)C1` (stereo not given), the growth inhibition in assay [1] is 72% (active); in assay [4] it was 88% (active). The inhibition is 5% in assay [2] and 0% in assay [3]. The result in assay [5], in assay [6], in assay [7] and in assay [8] was inactive.
For `Cc1c(CC(=O)NCCC2CCN(CCCCCNC(=O)/C=C/c3ccc(Cl)c(Cl)c3)CC2)sc2ccc(Cl)cc12`, the growth inhibition in assay [1] was 8%; in assay [4], 92% (active). Besides, the inhibition in assay [2] was 59% (active); in assay [3] it was 0%. For the same compound, the outcome in assay [5], in assay [6], in assay [7] and in assay [8] was inactive.
With `COc1c(C2=CCN(CCCCNC(=O)c3ccc(-c4ccc(C#N)cc4)cc3)CC2)ccc2c1CCCC2`, the results for the growth inhibition in assay [1] and in assay [4] were 82% (active) and 94% (active), respectively. Further, the inhibition in assay [2] is 44%; in assay [3], 7%. Besides, the outcome in assay [5], in assay [6], in assay [7] and in assay [8] was inactive.
For the compound `O=C(Nc1cccnc1)c1cc(-c2cc(Cl)ccc2O)n[nH]1`, the growth inhibition in assay [1] was 85% (active); in assay [4], 98% (active). Besides, the inhibition was 7% in assay [2] and 6% in assay [3]. The result in assay [5], in assay [6], in assay [7] and in assay [8] was inactive.
